Bioassay records deposited in PubChem by National Center for Advancing Translational Sciences (NCATS).
Sampled rows, rich in hits. Any-hit rate of the full collection: about 1.7%.
HEK293 tox – cytotoxic in the GLP-1 receptor inverse agonist counter-screen. Potency, µM (series often up to 38.3 µM), for the others: at the top dose activity change, negative = inhibition, most hits filed as inhibitors. AID 624418. 0.13% of 410,000 active. HEK293 cAMP-luciferase reporter cells, luminescence, 24 h;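 also: loss of luciferase light is scored as toxicity; % is scaled to controls: 0 for no effect and ±100 for the full control effect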
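Luminescence readout: signal drop marks cytotoxicity. Plated cells grew 12 h at 37 °C, 5% CO2, received 23 nL compound for 24 h, then got luciferase reagent, read after 12 min at RT.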
GLP-1R agonist – GLP-1 receptor (human) agonism. P43220. HEK293 GLP-1R CRE-luciferase, luminescence, 4-6 h; cells express a hypersensitive GLP-1R form. Potency, µM (highest dose often 45.6 µM), for inactives: at the top dose activation, hits mostly activators. 0.007% of 380,000 active. AID 624172; also: % of control where 0% means no effect
GLP1R inv ag – acts as inverse agonist at human GLP-1 receptor; P43220; HEK293 GLP-1R CRE-luciferase, luminescence, 24 h; GLP-1R form is constitutively active; Potency, µM (series often up to 38.3 µM), for the others: at the highest dose activity change, negative = inhibition, most hits filed as inhibitors; 1.6% of 410,000 active; AID 624417; also: % is scaled to controls: 0 for no effect and ±100 for the full control effect; nearly all actives have a fitted effect of over 55% in size
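qHTS in 1536-well format: reporter HEK293 cells expressing constitutive GLP-1R activity in DMEM + 10% Nu serum, 24 hr with compounds at 37 deg C, luminescence read after 12 min with detection reagent.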
PTHR1 ag – agonists of human PTHR1 parathyroid hormone receptor. AID 743266. Q03431. HEK293 GP2 PTHR1 cells, GloSensor cAMP luminescence, 1 h. 0.075% of 410,000 active. Potency, µM (doses to about 115 µM), for inactives: at the top dose activation, most hits filed as activators; also: nearly all actives have a fitted effect of over 55% in size
Target sequence (Q03431 whole entry, looked up): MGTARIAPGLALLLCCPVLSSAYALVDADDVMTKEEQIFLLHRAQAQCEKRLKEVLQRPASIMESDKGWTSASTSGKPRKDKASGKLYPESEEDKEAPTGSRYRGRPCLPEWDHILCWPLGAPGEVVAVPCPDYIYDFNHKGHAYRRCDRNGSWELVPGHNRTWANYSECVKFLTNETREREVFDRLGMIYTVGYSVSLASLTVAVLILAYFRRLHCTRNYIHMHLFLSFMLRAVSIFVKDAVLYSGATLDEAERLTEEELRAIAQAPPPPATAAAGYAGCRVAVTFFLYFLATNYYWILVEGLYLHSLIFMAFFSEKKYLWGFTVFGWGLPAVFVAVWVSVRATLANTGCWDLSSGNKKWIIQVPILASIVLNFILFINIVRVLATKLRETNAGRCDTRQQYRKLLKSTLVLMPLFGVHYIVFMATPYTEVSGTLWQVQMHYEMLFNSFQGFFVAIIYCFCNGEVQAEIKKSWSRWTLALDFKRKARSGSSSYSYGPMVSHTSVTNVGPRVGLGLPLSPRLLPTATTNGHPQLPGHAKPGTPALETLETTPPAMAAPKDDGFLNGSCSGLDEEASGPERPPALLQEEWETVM
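HEK-293-derived GP2 cells expressing PTHR1 and a GloSensor cAMP reporter, 3,000/well, plated overnight, given luciferin plus IBMX (each 0.5 mM as added) for 1 h at 37 °C, then compound for 1 h at 37 °C. Luminescence was read after 15 min at room temperature.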
Active calls of the source: *; i = inactive; ? = inconclusive; nt = no result given; [ ] = remark or other dose. Calls follow the shape of the dose curve; as a rule, active = well fitted curve in the direction sought with a large enough effect; inconclusive = small, poorly fitted or top-dose-only effect, or another doubt; inactive = no such curve, though single readings can be large; an effect the other way counts as inactive or inconclusive. Potency is read from the fitted curve at half-maximal effect.

SMILES	HEK293 tox	GLP-1R agonist	GLP1R inv ag	PTHR1 ag
COc1ccc(S(=O)(=O)Nc2cc(Cl)ccc2OC)cc1	-26%	-2%	1.4µM*	-7%
Cc1cc2nc(C)n(CCCNC(=O)Nc3ccc(F)cc3)c2cc1C	-19%	1%	10µM*	i
Cc1ccc(S(=O)(=O)N2CCCCC2)cc1NC(=O)COC(=O)C1(C)CC1(Cl)Cl (configuration not stated)	-7%	10%	7.9µM*	-23%
COc1ccc(CC(=O)Nc2ccc3nc(Nc4cccc(Cl)c4)cc(C)c3c2)cc1	-18%	-11%	7.9µM*	-18%
CC1C/C(=N\NC(=S)NC(C)C)CC(C)(C)C1 (configuration not stated)	?	-6%	4.5µM*	i
C#CCN(C[C@@H]1[C@@H](OC(=O)NCc2ccco2)[C@@H](OC(=O)NCc2ccco2)Cn2c(=O)n(CCCCCC)c(=O)n21)S(=O)(=O)c1ccc(C)cc1	0%	-3%	?	-36%
CC(=O)c1cccc(OCC(O)CNCCc2ccc(Cl)cc2)c1 (configuration not stated)	14%	-1%	-24%	i
Cc1cccc(Nc2nc3c(s2)CCCC3)c1	?	4%	?	-33%
COc1ccc(C(CCN2CCOCC2)c2c(O)cc(OC)cc2OC)cc1 (configuration not stated)	-8%	-8%	6%	-7%
COc1ccc(-c2nc(C)c(CCNC(=O)C(=O)Nc3cccc(F)c3)s2)cc1OC	0%	-5%	17%	i
CCOC1=C2[C@@H](CN(S(=O)(=O)c3ccc(C)cc3)[C@H]2c2ccccc2Cl)[C@H]2C(=O)N(C)C(=O)[C@H]2C1	0%	-3%	-5%	-10%
C=CCOC(=O)C1=C(C)NC(C)=C(C(=O)OCC=C)C1c1ccco1	7%	-1%	11µM*	-41%
O=C(Nc1nc2ccccc2n1CCN1CCOCC1)c1ccc(Cn2cc([N+](=O)[O-])cn2)o1	-27%	-1%	21%	-64%
COc1ccc(-c2ccc(C)cc2)cc1[C@H]1[C@@H]2C=CCC[C@@]2(C)C(=O)N1Cc1ccccc1	1%	5%	10µM*	-36%
Cn1c(=N)n(CC(=O)c2ccc(Br)s2)c2ccccc21	-19%	12%	?	-24%
CC(C)(CNC(=O)c1sc2cc(Cl)ccc2c1Cl)N1CCOCC1	5%	31%	10µM*	-56%
CC(C)(C)C(=O)NNC(=O)c1cc(C(C)(C)C)nn1Cc1ccccc1	6%	11%	?	-5%
Cc1ccc(NC(=O)c2cc(C)n(-c3cccc(C)c3)c2C)cc1	?	-2%	11µM*	-90%
CC1(C(=O)OCC(=O)NC(=O)c2ccccc2)CC1(Cl)Cl (configuration not stated)	-6%	3%	1%	i
COc1ccccc1CN(C)C(=O)C(NC(=O)Cc1cccc2ccccc12)C(C)C (configuration not stated)	?	18%	10µM*	-16%
c1ccc(-n2ncc3c(NC4CCCCCC4)ncnc32)cc1	-19%	11%	5.6µM*	-1%
CC(=O)Nc1cc(-c2ccccc2)nn1Cc1cccc(Cl)c1	2%	nt	?	i
O=C1C(NS(=O)(=O)c2cccs2)=C(N2CCOCC2)C(=O)c2ccccc21	-53%	4%	-21%	-11%
COc1ccc(CNC(=O)c2cc3cccc4c3n2CC(C)S4)c(OC)c1 (configuration not stated)	-11%	nt	7.9µM*	-5%
CCOC(=O)c1nc2ccc(C)cc2c2c1C1CC(c3c(Cl)cccc31)N2C(=O)OCc1ccccc1 (configuration not stated)	3%	12%	5µM*	-23%
SMILES	HEK293 tox	GLP-1R agonist	GLP1R inv ag	PTHR1 ag
O=C(NCc1cccc(F)c1)c1ccc(CS(=O)c2ccccc2Cl)o1 (configuration not stated)	2%	nt	-5%	i
O=C(Oc1c(Cl)cc(Cl)c2cccnc12)c1cccc([N+](=O)[O-])c1	?	2%	13µM*	-4%
COc1ccc(C(C)=O)cc1CN1C(=O)NC(c2ccccc2)(c2ccccc2)C1=O	15%	11%	-5%	-30%
CCCn1c(=S)[nH]c2cc(C(=O)N3CCN(C(=O)OCC)CC3)ccc2c1=O	-5%	13%	-3%	-8%
COC[C@@H](c1ccc(C(F)(F)F)cc1)N1CCN(C2(C)CCN(C(=O)c3c(C)ncnc3C)CC2)C[C@@H]1C	nt	-4%	nt	nt
Cc1ccc(CNCc2c(C(=O)O)c(C)n(Cc3ccc(C)cc3)c2C)cc1	-1%	nt	-4%	i
CNC(=S)N1N=C(c2ccc(Br)cc2)CC1c1ccc(OC)cc1 (configuration not stated)	-9%	1%	?	-8%
COc1ccc(CC(=O)NCCc2csc(-c3ccc(C(F)(F)F)cc3)n2)cc1	-1%	-8%	-1%	-21%
COc1cccc(NC(=S)N/N=C2\CC(C)(C)Oc3ccc(O)cc32)c1	?	3%	7.1µM*	i
Cc1nc(N2CCC(C)CC2)c2nnn(Cc3ccccc3)c2n1	3%	21%	10µM*	-11%[57.5 µM]
CN(C)c1cc(NC(=O)CNC(C)(C)C)c(O)c2c1C[C@@H]1C[C@H]3[C@H](N(C)C)C(=O)C(C(N)=O)=C(O)[C@@]3(O)C(=O)C1=C2O	nt	0%	nt	nt
Cn1c(N=Nc2ccccc2)nc2ccccc21	10µM*	-20%	4.5µM*	-1%
CCOC(=O)[C@]12CCCC=C1N(Cc1ccco1)C(=O)[C@H](CC(=O)N1CCCCC1)C2	-2%	-4%	7%	-15%
Cn1c(=O)[nH]c(=O)c2c1nc(CN1CCN(c3ccccc3)CC1)n2Cc1c(F)cccc1Cl	1%	nt	6%	i
COc1cccc2c1C(=O)c1c(O)c3c(c(O)c1C2=O)C[C@@](O)(C(=O)CO)C[C@@H]3O[C@H]1C[C@H](N)[C@H](O)[C@H](C)O1	?	-10%	?	-9%
CCCN1CCN(c2ncnc3sc(C(=O)Nc4ccc(OC(F)(F)F)cc4)c(C)c23)CC1	-5%	nt	10µM*	i
C=CCc1cccc(CNc2nc3ccccc3n2CC)c1O	-23%	9%	5µM*	-34%
COc1ccc(OCCCC(=O)Nc2cc(S(=O)(=O)N3CCCCC3)ccc2OC)cc1	3%	4%	-38%	16%
COc1cc(-c2ccc(-[n+]3nc(-c4ccccc4)nn3-c3ccc([N+](=O)[O-])cc3)c(OC)c2)ccc1-[n+]1nc(-c2ccccc2)nn1-c1ccc([N+](=O)[O-])cc1	nt	-8%	nt	nt
CCOC(=O)c1c(/N=C/N(C)C)sc(/C=N/Nc2ccccc2)c1-c1ccc(Cl)cc1	3%	0%	10µM*	0%
COc1ccc(OC2CCN(S(=O)(=O)c3ccc(OC)cc3)CC2)cc1	10%	5%	10µM*	-14%
COc1cc(/C=C/c2sc3ccccc3[n+]2CCCS(=O)(=O)[O-])ccc1O	10µM*	-3%	31%	-7%
Cc1ccc(C(OCC(O)CNC(CO)C(O)c2ccc([N+](=O)[O-])cc2)c2ccccc2)cc1 (configuration not stated)	-16%	21%	8.9µM*	-3%
Cc1ccccc1OCC(O)Cn1c(=N)n(Cc2ccccc2)c2ccccc21 (configuration not stated)	?	-7%	8.9µM*	-43%
COc1ccc(-c2[nH]c(-c3ccc(F)cc3)nc2SCC(=O)NC2CCCC2)cc1	-20%	4%	7.9µM*	i
